According to PubChem BioAssay AID652039 (The Scripps Research Institute Molecular Screening Center, 2013):
Out of some 370,000 compounds screened, about 3,300 (0.89%) were called active.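 Rule for the calls: active = activation above the mean of all tested compounds plus 3 SD, computed per campaign excluding outliers beyond control limits (cut at about 13% in these data); inactive = the rest.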 What follows is part of a selection rich in actives, with near analogues and random picks from the rest.

Molecular target: Kallikrein-7 (Homo sapiens) (UniProt P49862)
Test: activation of human kallikrein-7 proenzyme – biochemical, fluorescence intensity, primary screen (AID 652039)
Details: purified proKLK7, EDANS-DABCYL substrate fluorescence; at 7 µM; hits give high values; 100% is mature enzyme control, 0% vehicle

Sequence of Kallikrein-7 (Homo sapiens) (P49862 whole entry, looked up): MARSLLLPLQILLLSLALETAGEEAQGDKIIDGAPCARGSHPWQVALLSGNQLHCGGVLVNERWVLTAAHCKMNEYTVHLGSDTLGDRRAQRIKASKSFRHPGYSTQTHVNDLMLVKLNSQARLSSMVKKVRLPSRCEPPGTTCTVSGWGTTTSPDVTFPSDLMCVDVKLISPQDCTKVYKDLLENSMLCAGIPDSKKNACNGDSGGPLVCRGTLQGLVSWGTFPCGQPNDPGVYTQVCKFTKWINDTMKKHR

activation, active:
CCc1nc(Nc2ccc(NC(C)=O)cc2)c2oc3ccccc3c2n1 172%, COc1ccc(CNC(=O)COC(=O)C2=Cc3ccccc3OC2)cc1 31.2%, CNc1cncc(-c2ccc(NS(C)(=O)=O)cc2)n1 128%, CCN1CCc2c(C#N)c(NCc3ccccc3)nc(NCCO)c2C1 14.3%, COC(=O)c1cc(N2CCNCC2)nc2ccccc12 78.9%, CCOC(=O)c1[nH]c2ccc(OC)cc2c1NC(=O)CCN1CCN(Cc2ccccc2)CC1 13.4%, CCOC(OCC)c1ccc(/C=C\c2nccc(N)n2)cc1 47.7%, COc1ccc(C2=CC(c3cccc(OC)c3)n3nnnc3N2)cc1 (stereo not drawn) 42.3%, Cc1coc2c1c(C)cc1oc(=O)c(CC(=O)NCC(=O)N[C@H](C(=O)O)C(C)C)c(C)c12 21.3%, CN(C)Cc1c(O)ccc2c(=O)c(-c3ccccc3Cl)coc12 40.3%, COCCN(CCOC)c1nc(N)c2c(N)nc3c(c2c1C#N)CC(=O)N3Cc1ccc(Cl)cc1 50.3%, CCNC(=S)Nc1ccc2c(c1)c(=O)n(C)n2Cc1ccc(Cl)cc1 21.2%, COC(=O)c1cnn2c(C(F)(F)F)cc(-c3ccco3)nc12 23.1%, CN(C)C(=O)c1coc2nc3ccccc3nc12 39.4%, CCCCN(C)CCCNC(=O)c1cc(-c2cccs2)nc2ccccc12 47.9%, O=C(NCCN1CCOCC1)c1cc(-c2cccs2)nc2ccccc12 18.3%

activation, inactive:
COc1ccccc1C(=O)Nc1cccc(C(=O)N2CCOCC2)c1 0.2%, Cc1ccc(Cn2cc(COC(=O)N(C)Cc3ccccc3)nn2)cc1 0.39%, COC(=O)C[C@@H]1CC[C@@H]2[C@H](COc3ccc(NC(=O)c4cccc(F)c4)cc3C(=O)N2C)O1 -0.18%, O=C(CSc1ncccn1)NC(=O)NCc1ccccc1 -0.82%, O=C(NCc1ccco1)C1CCCN(S(=O)(=O)c2ccc(Cl)s2)C1 (stereo not drawn) -0.13%, COc1ccc(-c2cc(C(F)(F)F)nc(SCCC(=O)NCc3ccco3)n2)cc1 -0.49%, N#Cc1nc(Cc2cccc3ccccc23)oc1NCc1ccc2c(c1)OCO2 0.74%, CC1CCCN(c2cccc3c2S(=O)(=O)N(Cc2ccc(F)cc2)[C@@H](C)[C@H](c2ccccc2)O3)C1 (stereo partly drawn) -0.65%, COc1cccc2oc(CCc3ccccc3)cc(=O)c12 2.15%, CN(CCNC(=O)c1cc2c(-c3ccccc3F)nn(C)c2s1)C1CCCCC1 -1.03%, C/C=C(/C)C(=O)OC1Cc2c(ccc3ccc(=O)oc23)OC1(C)C (stereo not drawn) 0.3%, Cc1nc(N=C(N)N)nc2c(C)cccc12 -0.57%, Cc1nc(Nc2ccc(S(=O)(=O)N3CCCC3)cc2)c2nnn(Cc3ccccc3)c2n1 -0.11%, CCn1c2ccccc2c2cc(NC(=O)CSc3nnc(-c4ccccc4)n3-c3ccc(C)cc3)ccc21 -0.54%, CCCCCCCCNS(=O)(=O)/C=C/c1cc(C)ccc1CNC(=O)OC(C)(C)C 0.37%, CC(=O)OC12CCCN(C1)/C(=C/c1ccncc1)C2 (stereo not drawn) 0.51%, Cc1cc(=O)oc2c3c(cc(OCC(=O)NCc4ccccn4)c12)OC(C)(C)CC3 12.5%, CCOC(=O)C1=C(CC)OC(N)=C(C#N)C1c1ccc(F)cc1F (stereo not drawn) -0.17%, O=C1c2ccccc2NC(c2ccccc2O)N1NS(=O)(=O)c1ccccc1 (stereo not drawn) 6.73%, CC(=O)Nc1cncc(-c2ccccc2CO)n1 -0.16%, Cc1cc(-c2nnc(SCC(=O)Nc3ccc(S(N)(=O)=O)cc3)n2N)n[nH]1 -0.95%, O=C(CSc1nc2ccccc2n1Cc1ccccc1Cl)N/N=C\c1c[nH]c2ccccc12 0.56%, COc1ccccc1C(=O)NC1CCCCN(C(C)C)C1=O (stereo not drawn) 0.9%, COc1cc(C)ccc1OCC(=O)OCC(=O)c1ccc[nH]1 -0.43%, CC(C)CNc1cccc2c1S(=O)(=O)N(Cc1cn(Cc3ccc(Cl)cc3)nn1)Cc1ccccc1O2 -9.81%, Cc1cc(=O)[nH]c(SCC(=O)Nc2ccc(Cl)cc2C)n1 -0.02%, CCCCNC(=O)C[C@@H]1C(=O)N(CCc2ccc(Cl)cc2)C2=CCCC[C@]21C(=O)OCC 0.21%, CCOC(=O)C1CCCN(C(=O)c2cccc(S(=O)(=O)N3CCOCC3)c2)C1 (stereo not drawn) -0.32%, COC(=O)C1CN(CC(C)C)CCS(=O)(=O)N1Cc1ccc(C)cc1 (stereo not drawn) -0.1%, Cc1sc2nc(SCC(=O)c3ccc(O)c(O)c3)n(Cc3ccco3)c(=O)c2c1C -0.81%, CN(C(N)=NC(=O)/C=C/c1ccccc1)C(C#Cc1ccccc1)Cc1ccccc1 (stereo not drawn) -0.15%, O=C(NCc1cccs1)C1CCCN(S(=O)(=O)c2ccc([N+](=O)[O-])cc2)C1 (stereo not drawn) -0.47%, O=C(c1c[nH]c2ccccc12)N1CCC(Oc2cccnc2)CC1 0.8%, CC(C)CCNc1nc(N2CCCC2)c2c(c1C#N)CCN(C)C2 -0.46%, COC(=O)[C@]12C[C@H](CC(=O)N3CCOCC3)C(=O)N(Cc3ccc(Cl)cc3Cl)C1=C[C@H](COCc1ccccc1)O[C@@H]2C 0.05%, CCCOc1ccc(Oc2c(Cl)cnn(Cc3cccc4ccccc34)c2=O)cc1 0.98%, CCOC(=O)[C@]12CCCC=C1N(Cc1ccc(OC)cc1)C(=O)[C@@H]2CC(=O)NCc1cccs1 -0.38%, O=C(/C=C/c1cn(-c2ccccc2)nc1-c1ccc2c(c1)OCCO2)NCCCN1CCOCC1 -1.99%, CC(=O)C1(C(=O)Nc2nccs2)CC(c2ccccc2C(F)(F)F)=NO1 (stereo not drawn) 1.07%, CCc1nc(Nc2ccc3nccnc3c2)c2oc3ccccc3c2n1 -2.9%, CCC(c1ccc(NC(=O)OC(C)(C)C)cc1)c1cc(OC)cc(OC)c1 (stereo not drawn) 1.16%, COC(=O)[C@]12C[C@H](CC(=O)N3CCN(C(=O)C4CC4)CC3)C(=O)N(Cc3ccc4c(c3)OCO4)C1=C[C@H](C(C)(C)C)O[C@@H]2C 0.05%, Cc1ccc(C(=O)c2coc3ccc(O)c(CN(C)C)c23)cc1 0.08%, CCC(=O)Nc1ccc2c(c1)C(=O)N(C)[C@H]1CC[C@H](CC(=O)NCCOC)O[C@@H]1CO2 -0.03%, Cc1ccc(CCNC(=O)c2ccc3nc4ccccc4c(=O)n3c2)cc1 -5.82%, Cc1cc(=O)oc2c3c(cc(OCC(=O)NCC(O)c4ccccc4)c12)OC(C)(C)CC3 (stereo not drawn) -10.6%, O=C(Nc1ccc(Br)cc1)OCCN1C(=O)CCC12CCC(c1ccccc1)CC2 (stereo not drawn) 0.49%, CN(C(=O)CCn1c(=S)oc2ccccc21)C1CCCCC1 -0.28%, O=C(NCc1cccs1)C1CCN(S(=O)(=O)c2ccccc2[N+](=O)[O-])CC1 0.23%, CC(=O)N1CCCN(C2=Nc3ccccc3Sc3ccccc32)CC1 0.25%, CCOC(=O)[C@]12CCCC3=C1N(CCC3)C(=O)[C@@H](CC(=O)NCC13CC4CC(CC(C4)C1)C3)C2 0.33%, COc1cccc2cc(S(=O)(=O)c3ccc(C)cc3)/c(=N/NS(=O)(=O)c3ccc(C)cc3)oc12 0.14%, CCC(=O)Nc1ccc2c(c1)C(=O)N(C)[C@@H]1CC[C@@H](CC(=O)NCCc3ccccc3)O[C@H]1CO2 -0.14%, O=S1(=O)c2c(cccc2N2CCSCC2)Oc2ccccc2CN1Cc1cn(Cc2ccc(F)cc2)nn1 -2.26%, O=C(NCc1ccco1)c1cnn2c(C(F)(F)F)cc(-c3ccco3)nc12 0.06%, CCCCNC(=O)C[C@H]1C[C@@]2(C(=O)OC)C(=C[C@H](COCc3ccccc3)O[C@@H]2C)N(Cc2ccc(Cl)cc2Cl)C1=O -0.06%, COC(=O)C1CN(CCc2ccccc2)CCS(=O)(=O)N1Cc1cccc(Cl)c1 (stereo not drawn) -0.14%, CCCc1nnc(NC(=O)CCC(=O)N2CCN(S(=O)(=O)c3ccc(OC)cc3)CC2)s1 -0.03%, COc1ccc(C)cc1N(C)C(=O)c1coc(=O)c2ccccc12 0.1%, CN(C)C(=O)c1cc(Br)ccc1Cl -0.57%, C=CCN(C)CC#Cc1ccccc1 -0.36%, CCCCCN1CCCCC(NC(=O)C(C)CCC)C1=O (stereo not drawn) 0.5%, O=C(CNS(=O)(=O)c1ccccc1F)N1CCN(c2ccccn2)CC1 -0.03%, O=C(NCCCN1CCOCC1)c1cnn2c(-c3ccccc3)cc(-c3ccccc3)nc12 -3.01%, O=C(NNC(=O)c1cc(-c2ccccc2Cl)nc2ccccc12)c1csc(N2CCOCC2)n1 -0.59%, CN(C)CCNC(=O)c1ccc(Cl)c2cc3ccccc3nc12 6.31%, CCOc1ccccc1-c1cc(C(=O)N/N=C(\C)c2cccnc2)c2ccccc2n1 -4.03%, O=C1CCC2(CCC(c3ccc(Cl)cc3)CC2)N1CCO (stereo not drawn) -0.69%, CCN(CC)Cc1c(C(=O)N/N=C/c2cccc(OCc3ccc(F)cc3)c2)nnn1-c1nonc1N 0.38%, COc1cc2[nH]c(=O)n(CCC(=O)NC3CCN(Cc4ccccc4)CC3)c(=O)c2cc1OC -1.29%, COc1ccc(-c2cc(-c3nnc(SCC(=O)Nc4cccc5ccccc45)n3N)[nH]n2)cc1 0.07%, O=C1CC[C@@H](COc2ccc3[nH]cc(-c4ccccc4)c3c2-c2ccccc2)N1 -1.38%
